According to ChEMBL document CHEMBL3988442, “University of Dundee, Small-Polar-MMV Screening Library” (2021):
The campaign covered roughly 48,000 compounds. About 13,000 (27%) showed an effect of 50% or more. Some of the results follow.

Test system: Wolbachia pipientis
Assay: Anti-Wolbachia Cell-Based Screen
Type: functional
Design: scale not given: in the data most compounds retested in dose-response had high values
Settings: 5 µM

Going from `O=C(NCCCn1nc2ccccn2c1=O)NC1CCC(O)CC1` (configuration not stated) to `NS(=O)(=O)CCNC(=O)c1nnn(-c2ccccc2)c1C1CC1`, the “Percent Effect” value falls from -5.846% to -6.368%.

Compared with `CC(CCSc1ccccc1)N1CCCN(C(N)=O)CC1` (configuration not stated), `CCNC(=O)N1CCN(c2nc3ccccc3n2C)CC1` is higher in “Percent Effect” value: 1.732% for the first, 113.5% for the second.

Compared with `COc1cc2c(cc1OC)S(=O)(=O)N(Cc1cnn(C)c1)C2=O`, `CNC(=O)c1cnc(/C=C/c2cc(OC)c3c(c2)OCCO3)s1` is higher in “Percent Effect” value: -5.179% for the first, 15.86% for the second.

Compared with `CCN(Cc1cccc(-c2ccncc2)c1)S(C)(=O)=O`, `CN(Cc1ccc([S+](C)[O-])cc1)c1ccccn1` (configuration not stated) is lower in “Percent Effect” value: 22.59% for the first, -21.98% for the second.

Going from `COc1ccnc(N2CCC(OCCN3CCCCC3)C2)n1` (configuration not stated) to `CNC(=O)[C@@H]1CN(C(=O)C2CCC2)C[C@H]1c1ccnc(N2CCCC2)n1.Cl`, the “Percent Effect” value rises from -2.392% to 84.63%.

Compared with `CCCS(=O)(=O)N1CCC2(CN(c3ccsc3)C(=O)CN2C)C1.O=C(O)C(F)(F)F` (configuration not stated), `CCN(C)c1ncnc2c1CCN(C(=O)c1ccsc1)CC2.O=C(O)C(F)(F)F` is lower in “Percent Effect” value: 2.599% for the first, -2.544% for the second.

Going from `Cc1ncsc1CCN1CCC(N(C)Cc2noc(C(C)C)n2)C1` (configuration not stated) to `Cc1nc(CN2CCC(N(C)Cc3noc(C(C)C)n3)C2)cs1` (configuration not stated), the “Percent Effect” value rises from 6.438% to 19.33%.

Compared with `CC(C)c1nc(CN(C)C2CCN(CCc3ccncc3)C2)no1` (configuration not stated), `CC(C)c1nc(CN(C)C2CCN(CCn3cc(C#N)cn3)C2)no1` (configuration not stated) is lower in “Percent Effect” value: 78.23% for the first, 72.8% for the second.

Compared with `CC(C)c1nc(CN(C)C2CCN(CC(F)(F)F)C2)no1` (configuration not stated), `Cc1nc(CN(C)C2CCN(CCn3cc(C#N)cn3)C2)no1` (configuration not stated) is higher in “Percent Effect” value: 0.6339% for the first, 105.6% for the second.

Compared with `CN(CC1CN(CCn2cc(C#N)cn2)CCO1)c1cccnn1` (configuration not stated), `CCc1nc(CN(C)C2CCN(CCn3cc(C#N)cn3)C2)no1` (configuration not stated) is higher in “Percent Effect” value: -17.7% for the first, 10.97% for the second.

Compared with `CN(Cc1noc(C2CC2)n1)C1CCN(CCn2cc(C#N)cn2)C1` (configuration not stated), `CN(c1ccc(C#N)cn1)C1CCCN(Cc2noc(C3CC3)n2)C1` (configuration not stated) is lower in “Percent Effect” value: 90.88% for the first, 3.102% for the second.

First: Cc1nn(CCO)c(C)c1CNC1CCc2c(Cl)cccc21 (configuration not stated)
Second: CCc1c(C)nn(CCNC(=O)C2CCCN(C(=O)N(C)C)C2)c1C (configuration not stated)
The “Percent Effect” value of the first is higher: 9.566% for the first, -3.279% for the second.

Going from `CCOC(C)c1nc(CN2CCN(CC(F)F)CC2)cs1` (configuration not stated) to `CC(C)c1nc(CNC(=O)c2ccc(C(C)N3CCCCC3)o2)cs1` (configuration not stated), the “Percent Effect” value rises from -28.37% to 4.315%.

Going from `CCc1c(C(=O)N2CC[C@H](N3CCOCC3)[C@H](CCCO)C2)csc1C` to `CS(=O)(=O)N1CC[C@H]2C[C@@H](C(=O)N3CCOCC3)O[C@@H]2C1`, the “Percent Effect” value falls from -10.58% to -11.49%.

First: C=C(C)CN1CCC(c2n[nH]c(C3CC3)n2)CC1
Second: CC(=O)N1CCCC1c1cc(N2CCN(CC3CC3)CC2)cc(C)n1 (configuration not stated)
The “Percent Effect” value of the first is lower: -34.27% for the first, 101% for the second.

First: O=C(Nc1cnccn1)[C@H]1CO[C@H]2CCN(c3ncc(F)cn3)C[C@H]2C1.O=C(O)C(F)(F)F
Second: CNC(=O)[C@H]1CO[C@H]2CCN(c3ncc(F)cn3)C[C@H]2C1.O=C(O)C(F)(F)F
The “Percent Effect” value of the first is higher: 104.1% for the first, 80.41% for the second.

Compared with `O=C(Nc1cnccn1)[C@@H]1C[C@H]2OCC[C@H]2N(c2ncc(F)cn2)C1`, `O=C(Nc1cccnc1)[C@H]1CO[C@H]2CCN(c3ncc(F)cn3)C[C@H]2C1.O=C(O)C(F)(F)F.O=C(O)C(F)(F)F` is higher in “Percent Effect” value: -10.05% for the first, -5.908% for the second.

Compared with `CC(=O)N1[C@H](Cn2cncn2)C[C@@H]2CN(c3ncc(F)cn3)CC[C@@H]21.O=C(O)C(F)(F)F`, `CN(C)C(=O)[C@H]1CO[C@H]2CCN(c3ncc(F)cn3)C[C@H]2C1.O=C(O)C(F)(F)F` is higher in “Percent Effect” value: -4.782% for the first, 120.2% for the second.

Compared with `CN(C)C(=O)[C@H]1C[C@H]2OCC[C@H]2N(Cc2ccc(F)cc2)C1.O=C(O)C(F)(F)F`, `CCc1ccc(CN2CC[C@@H]3CN(S(C)(=O)=O)CCO[C@@H]3C2)o1.O=C(O)C(F)(F)F` is higher in “Percent Effect” value: -2.638% for the first, 2.069% for the second.

First: CN1CCN(C(=O)[C@H]2C[C@@H]3CN(c4ncc(F)cn4)C[C@@H]3N2C)CC1.O=C(O)C(F)(F)F.O=C(O)C(F)(F)F.O=C(O)C(F)(F)F
Second: Fc1cnc(N2CC[C@@H]3CN(Cc4ccncc4)CCO[C@@H]3C2)nc1.O=C(O)C(F)(F)F.O=C(O)C(F)(F)F.O=C(O)C(F)(F)F
The “Percent Effect” value of the first is higher: 6.01% for the first, -11.92% for the second.

First: CS(=O)(=O)N1CCO[C@@H]2CN(C(=O)C3CCOC3)CC[C@@H]2C1 (some centres not stated)
Second: CS(=O)(=O)N1CCO[C@@H]2CN(C(=O)N3CCOCC3)CC[C@@H]2C1
The “Percent Effect” value of the first is higher: 99.33% for the first, 93.86% for the second.

First: CS(=O)(=O)N1CCO[C@@H]2CN(C(=O)C3CC(F)(F)C3)C[C@@H]2C1
Second: CS(=O)(=O)N1CCO[C@@H]2CN(C(=O)COC3CCCC3)C[C@@H]2C1
The “Percent Effect” value of the first is higher: 99.59% for the first, -4.785% for the second.

Compared with `CS(=O)(=O)N1CCO[C@@H]2CN(C(=O)N3CCCC3)CC[C@@H]2C1`, `CC(C)NC(=O)N1CC[C@@H]2CN(S(C)(=O)=O)CCO[C@@H]2C1` is higher in “Percent Effect” value: 106.3% for the first, 112.1% for the second.

First: Cc1ncc(S(=O)(=O)Nc2ccnn2C(C)C)[nH]1
Second: Cc1ccc(-n2nnc(C(=O)NS(C)(=O)=O)c2C2CC2)cc1
The “Percent Effect” value of the first is lower: -21.74% for the first, -4.729% for the second.

Going from `COCCN1CCN(C(=O)c2ccccc2C(C)=O)[C@H]2CS(=O)(=O)C[C@H]21` to `COC(=O)CNC(=O)N1CCN(c2nc3ccccc3n2C)CC1`, the “Percent Effect” value rises from -3.299% to 124.8%.

Going from `O=C1NCC2(CCCN(Cc3ccccc3OCCO)C2)O1` (configuration not stated) to `COCCC1(C(=O)O)CCCN(Cc2ccccc2OCCO)C1` (configuration not stated), the “Percent Effect” value rises from -12.98% to -7.98%.

First: COc1ccccc1CN1CCCC2(Cc3ccccc3CNC2=O)C1 (configuration not stated)
Second: Cc1cccc(CN2CCCC3(Cc4ccccc4CNC3=O)C2)n1 (configuration not stated)
The “Percent Effect” value of the first is lower: 121.9% for the first, 122.4% for the second.

First: Cc1cccc(CN2CCCC3(CCN(c4cccnc4)C3=O)C2)n1 (configuration not stated)
Second: CN(Cc1cn2c(n1)CN(C(=O)c1cccnc1)CC2)Cc1ccco1
The “Percent Effect” value of the first is lower: -4.562% for the first, -4.152% for the second.

Compared with `CCOC(=O)N1CCN(c2nc(N3CCCC3)c3ccccc3n2)CC1`, `CCOC(=O)N1CCN(c2nc(NC)c3ccccc3n2)CC1` is higher in “Percent Effect” value: -6.467% for the first, -5.868% for the second.

First: CCNC(=O)N1CCC(=Cc2ccccc2)CC1
Second: COC(=O)CNC(=O)N1CCC2(CC1)CC(c1ccccc1)CN(C)C2 (configuration not stated)
The “Percent Effect” value of the first is higher: 6.266% for the first, -8.809% for the second.

Compared with `CCOC(=O)C(C)NC(=O)N1CCN(c2nc3ccccc3n2C)CC1` (configuration not stated), `CCOC(=O)CCNC(=O)N1CCN(c2nc3ccccc3n2C)CC1` is lower in “Percent Effect” value: 155.3% for the first, -6.682% for the second.

Going from `Cn1c(SCC(=O)NC(C)(C#N)C2CC2)nc2ccccc21` (configuration not stated) to `CS(=O)(=O)NC(=O)c1nnn(-c2ccccc2)c1C1CC1`, the “Percent Effect” value rises from -4.187% to 97.89%.

Going from `Cc1oc(NC(=O)C(C)N2CCN(C(C)(C)CO)CC2)c(C#N)c1C` (configuration not stated) to `Cc1n[nH]c(C)c1C1CCCN1C(=O)NCC(=O)NC(C)(C)C` (configuration not stated), the “Percent Effect” value falls from -7.519% to -8.161%.

Going from `O=C(Cc1cccc(F)c1F)NS(=O)(=O)c1cncc(Cl)c1` to `CS(=O)(=O)NC(=O)c1nnn(-c2cccc(F)c2)c1C1CC1`, the “Percent Effect” value rises from -8.127% to 110.8%.

Going from `Cc1ccc(OC2(C(=O)O)CCN(C/C=C/c3ccco3)CC2)cn1` to `CCOc1cccc(C(=O)N2CCCn3nc(CCC(=O)O)cc3C2)c1`, the “Percent Effect” value falls from 1.431% to -15.16%.

First: CCN1CCN(c2ccc(CNC(=O)c3c(C)noc3C)cn2)CC1
Second: Cc1nc(CNCc2ccc(N3CCC(CO)CC3)nc2)cs1
The “Percent Effect” value of the first is higher: 9.474% for the first, -0.2455% for the second.

First: Cc1nc(C)n(CC(C)C(=O)N2CCC(NS(C)(=O)=O)CC2)n1 (configuration not stated)
Second: CNC(=O)[C@@H]1CN(C(=O)C(C)C)C[C@H]1c1ccnc(N2CCCC2)n1.Cl
The “Percent Effect” value of the first is lower: -0.2261% for the first, 109.4% for the second.

Compared with `CS(=O)(=O)Cc1ccc(CNc2ncc(C#N)cc2Cl)cc1`, `COCCS(=O)(=O)NC(=O)c1nnn(-c2ccc(F)cc2)c1C1CC1` is higher in “Percent Effect” value: -4.102% for the first, -1.625% for the second.

First: CCN(C)C(=O)C1(c2ccc(F)cc2F)CCC1
Second: Cc1cc(F)ccc1S(=O)(=O)N1C[C@@H](C)[C@@](C)(O)C1
The “Percent Effect” value of the first is lower: -1.611% for the first, 6.812% for the second.

Compared with `CC(=O)N1CCCC1c1cc(N2CCN(C3CCCC3)CC2)cc(C)n1` (configuration not stated), `CC(=O)N1CCCC1c1cc(N2CCN(CC(C)(C)C)CC2)cc(C)n1` (configuration not stated) is higher in “Percent Effect” value: 1.456% for the first, 123.3% for the second.

First: O=C(Nc1cccc(N2CCN(CC3CC3)CC2)c1)N1CCCC1
Second: O=C([C@@H]1CCCO1)N1CCn2c(Cn3cccn3)cnc2C1
The “Percent Effect” value of the first is lower: 0.3876% for the first, 2.282% for the second.

First: Cc1cccc(CNCc2c(C(C)C)nn(C)c2N2CCOCC2)n1
Second: CNC(=O)C1CCCN(c2nc(-c3ccco3)nc3c2CCNCC3)C1 (configuration not stated)
The “Percent Effect” value of the first is higher: -7.798% for the first, -9.477% for the second.

First: CC(C)NC(=O)c1nnn(-c2cccc(C(F)(F)F)c2)c1C1CC1
Second: NC(=O)c1ccc(OCC(=O)NC2CCc3c(F)cccc32)cc1 (configuration not stated)
The “Percent Effect” value of the first is higher: 8.497% for the first, -9.741% for the second.

First: CC(C)N(C)Cc1ccccc1CNc1ccc2nncn2n1
Second: CN(Cc1cc2n(n1)CCN(C(=O)c1cccnc1)C2)Cc1nccs1
The “Percent Effect” value of the first is lower: -2.79% for the first, 89.98% for the second.

Going from `Cc1ccc(CC(=O)N2CCc3nnc(N(C)C)cc3C2)cn1` to `CN(Cc1cc2n(n1)CCN(C(=O)[C@H]1CCCO1)C2)Cc1nccs1`, the “Percent Effect” value rises from -3.136% to 100.4%.

Going from `CNC(=O)C1CCCN(C(=O)C2CCC2)C1` (configuration not stated) to `CN(Cc1cn2c(n1)CN(C(=O)C1CCCO1)CC2)Cc1ccco1` (configuration not stated), the “Percent Effect” value rises from -10.43% to 5.5%.
